# Hits are enriched below; roughly 12% of the tested compounds scored in any of these assays.
# Sfp PPTase inh = blocks B. subtilis Sfp PPTase activity | 310,000 tested, 3.5% active | Potency, µM, without a hit: largest response in the series, negative = inhibition, most hits filed as inhibitors | Biochemical Sfp PPTase activity, qHTS | Q9F4F7;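 further: the enzyme is Sfp with the accession as filed and its product quenches rhodamine fluorescence; 0% = enzyme reaction without inhibitor and -100% = no enzyme wells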
#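 Step 1, compound plus 15 nM Sfp-PPTase, 15 min, room temperature. Step 2, add rhodamine-CoA (5 uM) and BHQ-2-YbbR (12.5 uM). Step 3, read 525/598 nm fluorescence at 0 and 30 min.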
# BAZ2B inh = inhibitors of human BAZ2B bromodomain; Potency, µM (highest dose often 114 µM), without a hit: top-dose activity change, negative = inhibition, usual class: inhibitors; Q9UIF8; 360,000 tested, 4.4% active; AlphaScreen BAZ2B-H3K14Ac peptide displacement; further: on the % scale 0 is the no-effect control and ±100 the full control effect; nearly all actives have a fitted effect of over 60% in size
#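 Inhibition is scored as reduced AlphaScreen emission. The BAZ2B/b-H3(5-23)K14Ac complex (50 nM each) in PBS pH 7.4, 0.01% Tween-20 meets compound (up to 110 uM) for 30 min at RT before bead addition.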
# TDP1 inh = inhibitors of human tyrosyl-DNA phosphodiesterase TDP1; Q9NUW8; recombinant TDP1, AlphaScreen DNA substrate cleavage; Potency, µM (series often up to 130 µM), inactives show at the top dose activity change, negative = inhibition, usual class: inhibitors; AID 485290; 350,000 tested, 0.28% active; further: on the % scale 0 is the no-effect control and ±100 the full control effect; nearly all actives have a fitted effect of over 40% in size
# Target sequence (Q9NUW8 whole entry, looked up): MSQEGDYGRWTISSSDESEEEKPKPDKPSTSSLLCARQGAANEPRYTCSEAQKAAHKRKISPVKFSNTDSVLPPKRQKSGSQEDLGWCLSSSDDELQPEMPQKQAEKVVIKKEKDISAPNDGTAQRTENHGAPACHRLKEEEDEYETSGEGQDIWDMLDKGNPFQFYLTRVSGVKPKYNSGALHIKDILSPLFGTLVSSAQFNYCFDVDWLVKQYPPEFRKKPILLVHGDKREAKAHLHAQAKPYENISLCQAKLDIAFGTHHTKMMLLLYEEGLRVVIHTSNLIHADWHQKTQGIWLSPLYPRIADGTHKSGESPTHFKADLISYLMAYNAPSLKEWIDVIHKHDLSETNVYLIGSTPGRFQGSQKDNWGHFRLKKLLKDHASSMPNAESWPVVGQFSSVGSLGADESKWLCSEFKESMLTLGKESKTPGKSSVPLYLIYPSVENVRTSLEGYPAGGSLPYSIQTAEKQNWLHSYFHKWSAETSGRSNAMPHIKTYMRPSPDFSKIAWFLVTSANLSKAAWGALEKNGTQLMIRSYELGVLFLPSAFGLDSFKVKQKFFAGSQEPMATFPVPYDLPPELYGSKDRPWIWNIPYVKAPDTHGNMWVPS
#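 Compounds were preincubated with Tdp1 (1 nM final) for 15 min at room temperature before substrate (15 nM final) started a 5 min reaction; beads (10 ug/ml final) were then added for 10 min before AlphaScreen detection.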
# JMJD2A Tudor inh = blocks the human JMJD2A Tudor domain; AID 504339; AlphaScreen JMJD2A-Tudor / H3K4me3 peptide binding; 390,000 tested, 4.4% active; O75164; Potency, µM (top dose mostly 114 µM), inactives show at the highest dose activity change, negative = inhibition, actives largely listed as inhibitors; further: on the % scale 0 is the no-effect control and ±100 the full control effect; nearly all actives have a fitted effect of over 50% in size
# HP1b binding inh = inhibitors of HP1-beta chromodomain binding to methylated histone tails | Potency, µM (doses to about 114 µM), without a hit: at the top dose activity change, negative = inhibition, most hits filed as inhibitors | P83916 | AID 540317 | 390,000 tested, 0.56% active | AlphaScreen HP1-beta / biotin-H3K9me3 peptide binding; further: nearly all actives have a fitted effect of over 70% in size
#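 Compound inhibition of the preformed complex between 50 nM HP1-beta and 50 nM biotinylated H3K9me3 peptide was read by AlphaScreen. Buffer was PBS pH 7.4 with 0.01% Tween-20. Incubations ran 30 min at room temperature, with 10 ug/mL donor/acceptor beads.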
# G9a block = blocks human histone lysine methyltransferase G9a; G9a H3K9 monomethylation, AlphaScreen, 2 h; Potency, µM (series often up to 102 µM), inactives show at the top dose activity, negative = inhibition, hits mostly inhibitors; 350,000 tested, 8.8% active; AID 504332; further: on the % scale 0 is the no-effect control and ±100 the full control effect; nearly all actives have a fitted effect of over 75% in size
#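 Quantitative HTS format: methyltransferase activity on a biotin-tagged H3K9 peptide is measured by AlphaScreen, using a rabbit anti-monomethyl-H3K9 antibody with streptavidin donor and anti-IgG acceptor beads. Final levels are 20 nM enzyme, 500 nM peptide, 20 uM SAM; 2 h RT.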
# Active calls of the source: *; ? = inconclusive; · = not tested or not shown; [ ] = another dose, or the depositor's remark. The call rests on the fitted dose curve; in most records, active means well fitted curve in the direction sought with a large enough effect; inconclusive means small, poorly fitted or top-dose-only effect, or another doubt; inactive means no such curve, though single readings can be large; an effect the other way counts as inactive or inconclusive. Potency means the concentration at half of the fitted maximal effect.
SMILES,Sfp PPTase inh,BAZ2B inh,TDP1 inh,JMJD2A Tudor inh,HP1b binding inh,G9a block
Oc1ccc(-c2csc(Nc3ccccn3)n2)cc1O,45µM*,40µM*,2%,56µM*,14µM*,11µM*
CCCN(Cc1ccccc1)C(=S)Nc1ccc(SC(F)F)cc1,21%,-1%,5%,13%,52%,51%[59 µM]
O=C(CSc1nnc(CNC(=O)c2ccccc2F)o1)c1ccccc1,?,7%,4%,?,1%,71µM*
c1ccc(COc2ccc(OCCCCN3CCCCC3)cc2)cc1,-33%,40µM*,4%,7.1µM*,-38%,8.9µM*
COc1ccc(OC)c(N2C(=O)[C@@H]3C(c4ccccc4Cl)=NO[C@@H]3C2=O)c1,5%,32µM*,·,?,18µM*,26%[2.33 µM]
CCC1CCCCN1C(=O)CCCOc1ccccc1 (configuration not stated),4%,0%,-1%,14µM*,7%,11%
CCOc1ccc(-n2c(Cc3ccccc3)nnc2SCc2nc(-c3ccccc3C)no2)cc1,·,-5%,1%,-14%,24%,-33%[59 µM]
Cc1ccc(C)c(C(=O)c2c(N)c(-c3nc(-c4ccc5c(c4)OCO5)cs3)c3ccccn23)c1,·,13%,-3%,-15%,28%,14%[59 µM]
CCCOc1ccc(/C=N/Nc2ccccn2)cc1OC,?,-4%,6%,-8%,40%,-2%
O=C(NCC(O)c1ccc([N+](=O)[O-])cc1)C1=COCCO1 (configuration not stated),·,·,-1%,-8%,18%,·
C#CCOc1c(Cl)cc(/C=C2/C(=O)ON=C2C)cc1OC,56µM*,-3%,·,-3%,1%,40µM*
O=C(NC1(C(F)(F)F)N=C2SCCN2C1=O)C1CCCCC1 (configuration not stated),63µM*,1%,0%,-2%,68%,9%[59 µM]
CCc1nn(CC(=O)NC2CC2)c(=O)c2cc3c(OC)cccc3n12,·,0%,5%,-12%,0%,2%[59 µM]
CCC(c1nc2ccccc2c(=O)n1-c1cccnc1)N1C(=O)c2ccccc2C1=O (configuration not stated),10%,2%,4%,-11%,8%,-2%[59 µM]
CC(C)c1nn2c(=O)cc(COC(=O)C3CCCCC3)nc2s1,·,-3%,3%,-9%,28%,12%[59 µM]
CCOC(=O)c1cccc2c1N[C@@H](c1ccc(F)cc1)[C@H]1CC=C[C@@H]21,·,?,·,40µM*,?,10µM*
CCCCN(C)C(=O)Cn1ncc2c3ccccc3n(CCC)c2c1=O,0%,5%,·,-16%,-2%,20%
Cn1cc(S(=O)(=O)N2CCCCC2)cc1C(=O)NCc1ccc(Cl)cc1,·,-31%,-7%,-16%,-2%[57 µM],-4%[59 µM]
COc1ccc(C(CNC(=O)c2cc(S(=O)(=O)N3CCN(c4ccccc4)CC3)ccc2Cl)N(C)C)cc1 (configuration not stated),·,·,3%,?,0%,·
COc1ccccc1N(CC(=O)Nc1ccccc1C(F)(F)F)S(=O)(=O)c1ccc(C)cc1,·,-1%,·,-5%,20%,-24%[59 µM]
CC(=O)C1=C(O)C(=O)OC1c1ccc(Cl)cc1 (configuration not stated),-9%,-12%,·,14µM*,13%,50µM*
O=C(O)c1[nH]c2ccccc2c1C(c1ccccc1)c1c(C(=O)O)[nH]c2ccccc12,20%,-33%,·,-13%,19%,-50%
Cc1ccc(C(=O)N[C@H](C(=O)OCc2nnc(-c3ccccc3)o2)C(C)C)cc1,1%,-4%,3%,-17%,32%,·
Oc1c(Br)cc(Cl)cc1C=Nc1ccc(N2CCOCC2)cc1,-5%,-13%,6%,-19%,33%,?
O=Cc1ccccc1OCc1ccc2c(c1)OCO2,1%,62%,·,27%,76%,·
SMILES,Sfp PPTase inh,BAZ2B inh,TDP1 inh,JMJD2A Tudor inh,HP1b binding inh,G9a block
CCOC(=O)CCC(NC(=O)CC(=O)NC(CCC(=O)OCC)C(=O)OCC)C(=O)OCC (configuration not stated),4%,-28%,-2%,2%,46%,71µM*
Cc1cc(-c2ccc(S(=O)(=O)Nc3ccccc3C)cc2)on1,·,-1%,0%,-4%,38%,-9%[59 µM]
CC(C)(C)C(=O)Nc1nc2c(s1)CN(Cc1ccccc1)CC2,-27%,-33%,9%,-17%[11.4 µM],5%,18µM*
CC(C)=CCCC1(C)C=Cc2c(c(C)cc3c2[nH]c2cc(O)ccc23)O1 (configuration not stated),32%,45µM*,·,45µM*,-40%,?
S=C(Nc1cc(Cl)ccc1Cl)Nn1cnnc1,18µM*,-11%,·,-10%,-17%,7.9µM*
O=C(CSc1nc2[nH]ncc2c(=O)[nH]1)NCc1ccccc1,8%,3%,1%,-16%,25%,3%[59 µM]
Cc1ccc(NC(=S)Nc2ccc3nc(-c4ccccn4)c(-c4ccccn4)nc3c2)cc1C,-18%,?,6%,?,-23%,7.9µM*
O=C(NC(=S)N(Cc1ccccc1)c1ccccn1)C1CCCCC1,-2%,-5%,1%,-6%,28%,28µM*
COc1ccc(CN(Cc2ccccc2)C(=O)CN2CCN(C)CC2)cc1COc1ccc(NC(C)=O)cc1,·,·,-8%,35µM*,-6%,·
COC(=O)c1c(-c2ccc(OC)cc2)sc2ccccc12,·,182%,20µM*,·,·,-5%[0.501 µM]
CC(C(=O)Nc1ccon1)N1C(=O)c2ccccc2S1(=O)=O (configuration not stated),·,7%,7%[0.505 µM],-1%,34%,3%
COc1ccc(CNC(=S)Nc2cc(C)ccc2C)cc1,4%,-9%,5%,-17%,-22%,?
CN(CC1CCCO1)S(=O)(=O)c1ccc(C(=O)Nc2nc(-c3ccccn3)cs2)cc1 (configuration not stated),17%,28µM*,8%,50µM*,17%,4%
CC(CNc1ccccc1O)C(=O)O (configuration not stated),50µM*,50µM*,·,3.2µM*,50µM*,16µM*
Oc1ccc(N2CCN(Cc3ccc(OCCCN4CCCCC4)cc3)CC2)cc1,?,10µM*,0%,50µM*,40µM*,10µM*
COc1ccc(/C=C2\SC(=S)N(CCCC(=O)N3CCOCC3)C2=O)cc1,·,·,·,50µM*,-36%,·
Cc1nn(-c2ccccc2)c(C)c1/C=N/n1c(-c2ccc(Cl)cc2)n[nH]c1=S,-20%,-27%,1%,?,-7%,5µM*
O=C(Nc1nccs1)c1ccccn1,79µM*,·,8%,79µM*,41%,?

# Compound activity from PubChem.
